Assay outcomes deposited in PubChem by National Center for Advancing Translational Sciences (NCATS).
CHX counter: counter-screen for Shiga toxin inhibitors: cycloheximide protein synthesis inhibition; 12% of 300,000 active; AID 2314; max response, %; cell reporter, cycloheximide protein synthesis inhibition counterscreen; in the data active = max response mostly above about 13%, no sharp cut-off; inactive = mostly below about 14%; also: read at 38.3 µM for the half of the compounds with a filed dose; 0% is about no effect
Shiga toxin inh: blocks Shiga toxin action in Vero cells; Vero cells, Shiga toxin protein synthesis inhibition reporter; inhibition, % at 38.7 µM; 9.2% of 290,000 active; in the data active = inhibition mostly above about 28%, no sharp cut-off; inactive = mostly below about 43%; also: 0% is about no effect
Marburg entry inh: blocks Marburg virus binding to or entry into cells; AID 540276; 1.8% of 300,000 active; Potency, µM (titrated, usually from 37.8 µM), for the others: at the top dose activity change, negative = inhibition, usual class: inhibitors; Marburg virus pseudotyped entry inhibition, cell reporter; calls by dose curve; tested in HEK293 cells; also: potency is read from the fitted curve at half-maximal effect; % is scaled to controls: 0 for no effect and ±100 for the full control effect
Lassa entry inh: Lassa virus entry inhibition; Lassa virus pseudotype entry inhibition, cell reporter; Potency, µM (highest dose often 37.9 µM), without a hit: at the top dose activity change, negative = inhibition, hits mostly inhibitors; 1.2% of 300,000 active; calls by dose curve; tested in HEK293 cells; also: potency is read from the fitted curve at half-maximal effect; % is scaled to controls: 0 for no effect and ±100 for the full control effect; nearly all actives have a fitted effect of over 50% in size
The depositor's hits bear a star; ? = inconclusive; . = no result given; ! = repeats disagree; [ ] = remark or other dose. Shown are actives, neighbours in structure and some others; about 12% of the full set was active somewhere.

SMILES | CHX counter | Shiga toxin inh | Marburg entry inh | Lassa entry inh
CC(C)OC(=O)/C(=C\c1ccc2c(c1)c1ccccc1n2C)NC(=O)c1ccccc1 | 29* | 67* | ? | -25%
CCOc1ccccc1N(C(=O)Nc1ccc(Cl)cc1)C1=NC(C)CS1 (stereo not drawn) | 25* | 82* | . | .
COC(=O)[C@@]1(Cc2ccc(F)cc2)[C@H]2c3cc(C(=O)N4CCCC4)n(CCCNc4ncc(C(F)(F)F)cc4Cl)c3C[C@H]2CN1C(=O)c1ccccc1 | -3 | 8 | . | .
Cc1cccc(C)c1OCC(=O)Nc1cccc(C(=O)O)c1 | 41* | 92* | ? | .
Cc1ccc(/C=N/N2C(=O)C3C(C2=O)C2C=CC3C23CC3)o1 (stereo not drawn) | 18* | 14 | ? | 16%
Cc1ccc(OCCCSc2n[nH]c(N)n2)cc1 | 15* | 28 | . | .
O=C(N/N=C/c1cccs1)c1cc(-c2ccc(Cl)s2)[nH]n1 | 7 | 5 | 10% | -21%
CCOc1ccc(C(=O)CCC(=O)Nc2cccc(S(=O)(=O)N3CCCCC3)c2)cc1 | . | . | ? | 10µM*
CCCc1cc2c(cc1N(C)S(=O)(=O)c1ccccc1)OCO2 | . | . | ? | -15%[46.1 µM]
COc1ccc(-n2ncc3c(NCc4cccs4)ncnc32)cc1 | 38* | 145* | 7% | 19%
CCN(CCNC(=O)C1CCN(Cc2nc(-c3ccc(Cl)cc3)oc2C)CC1)c1ccccc1 | 2 | -5 | ? | ?
CCOc1ccc(S(=O)(=O)N/N=C2/CC(c3ccccc3)Oc3ccccc32)cc1 (stereo not drawn) | 30* | 32 | ? | -3%
COC(=O)c1ccc(COc2ccccc2OC)o1 | 12 | 23 | . | .
CC(C)[C@@H](C(=O)OCC(=O)Nc1ccc2c(c1)OCO2)N1C(=O)c2ccccc2C1=O | 1 | -9 | -3% | 4%
Cc1cccc(OCC(=O)NC2CCCCCC2)c1C | 4 | -16 | ? | 3%[46.1 µM]
COc1ccc(CCC(=O)Nc2nc3ccccc3[nH]2)cc1OC | -4 | -3 | 13% | 25%
CCOC(=O)c1c(C)noc1CP(=O)(c1ccccc1)c1ccccc1 | -1 | 7 | -12% | 20%
CCN(CCCNC(=O)CN1N=C(c2ccccc2)CCC1=O)c1ccccc1 | . | . | . | -4%[46.1 µM]
CCCNC(=O)c1ccccc1NC(=O)COc1ccc(OC)cc1 | -1 | -4 | 17% | 10%
CCN1/C(=C\C=C2\C(=O)N(c3ccccc3)C(=S)N2C)Sc2ccccc21 | -2 | -11 | 15%[46.1 µM] | ?
Cc1ccc(-c2nc(C#N)c(NCCc3ccccn3)o2)cc1 | 17* | 36 | 5% | ?
COc1cc2nc(/C=C/c3cc(OC)c(OC)c(OC)c3)sc2cc1SC | -4 | -6 | 7.1µM* | ?
COc1ccc(-c2nn3c(=O)c(C)nnc3s2)cc1 | 28 | 54* | . | .
N#CC1C(=O)N=C(SCC(=O)c2ccc(Br)cc2)N=C1c1cccs1 (stereo not drawn) | . | . | -3%[46.1 µM] | .
Cc1cc(=O)n(Cc2c(F)cccc2Cl)c2c1c(C)nn2C | . | . | . | 6%[46.1 µM]
SMILES | CHX counter | Shiga toxin inh | Marburg entry inh | Lassa entry inh
COc1cc(OC)c(OC)cc1/C=C1\SC(N2CCCCC2)=NC1=O | 6 | 13 | 2%[46.1 µM] | -6%[46.1 µM]
COc1ccc(C2(c3ccc(OC)cc3)NC(=O)N(CC(=O)Nc3cc(C)ccc3OC)C2=O)cc1 | 33* | 116* | ? | ?
CCCCNC(=O)[C@@H]1CSC2c3ccccc3C(=O)N21 (stereo partly drawn) | -4 | -4 | ? | 1%[46.1 µM]
CSc1ncccc1C(=O)N1CCCC(C(=O)c2ccc3ccccc3c2)C1 (stereo not drawn) | 1 | 23 | ? | 11µM*
O=C(Nc1cccc2cccnc12)c1ccccc1 | 25* | 43* | . | .
O=C(Nc1ccc2snnc2c1)N1CCCCC1 | 19* | 29 | 29%[46.1 µM] | 2%
CC(=O)c1c(C)[nH]c(C(=O)Nc2cccc3ccccc23)c1C | 5 | 8 | 4%[46.1 µM] | -13%[46.1 µM]
O=c1c(O)c(-c2ccc3c(c2)OCO3)oc2ccccc12 | 34* | 22 | 0% | -7%
CCC(=O)N1CCc2cc(S(=O)(=O)CCC(=O)Nc3ccc(Cl)c(C(F)(F)F)c3)ccc21 | . | . | 2%[46.1 µM] | -1%[46.1 µM]
Cc1ccc(C(=O)Nc2cccc(C(=O)N3CCOCC3)c2)cc1Cl | 16* | 36 | -1% | -3%
CCOC(=O)C1CC2CC(C1)CN(C(=O)C1CCCCC1)C2 (stereo not drawn) | 8 | -14 | . | .
COc1cc2c(cc1OC)C(COc1ccc3c(C)cc(=O)oc3c1)N(C(=O)c1cccc(OC)c1OC)CC2 (stereo not drawn) | . | . | -5%[46.1 µM] | 2.8µM*
CCC(=O)N1CCc2cc(S(=O)(=O)CCC(=O)N3CCN(c4ccc(F)cc4)CC3)ccc21 | -5 | 13 | . | .
COc1ccccc1NC(=S)NNC(=O)c1ccccc1Br | 27* | 88* | -23% | -16%
Cc1nn(-c2ccccc2)c(C)c1NC(=O)COC(=O)Cc1ccccc1F | . | . | 24% | 0%[46.1 µM]
O=C(Nc1ccc2c(c1)OCO2)c1ccc(Br)c(S(=O)(=O)N2CCCC2)c1 | 28* | 61* | ? | ?
COc1cccc(NC(=O)c2cccc(N3C(=O)C4CCC(C)CC4C3=O)c2)c1 (stereo not drawn) | -3 | -7 | -2%[46.1 µM] | -1%[46.1 µM]
Cc1ccc2c(c1)c1c(n2CC(O)CNC(C)(C)C)CCCC1 (stereo not drawn) | -4 | -5 | . | .
CC(C)(C)C(=O)Nc1nnc(SCC(=O)NC2CCCC2)s1 | 4 | 13 | 6%[46.1 µM] | -1%
CC1(C)NC(=O)N(CCCOc2ccc(Br)cc2Cl)C1=O | 40* | 134* | -8% | 88%[14.3 µM]
COc1ccccc1C(=O)OCC(=O)NC(=O)NC1CCCCC1 | . | . | ? | 8%
CC(=O)Nc1ccc(NC(=O)COC(=O)/C(=C/c2ccccc2)n2nnnc2C)cc1 | -3 | 12 | ? | ?
C#CCn1c(=NC(=O)c2sc3ccccc3c2Cl)sc2cc(S(N)(=O)=O)ccc21 | 1 | -10 | ? | 12%
O=C(CNS(=O)(=O)c1ccccc1)N1CCc2ccccc2C1 | 35* | . | 13% | 12%
COc1ccccc1N1C(=O)N(CC(=O)C(C)(C)C)c2ccccc2S1(=O)=O | 2 | -2 | . | -2%[46.1 µM]
SMILES | CHX counter | Shiga toxin inh | Marburg entry inh | Lassa entry inh
Cc1cc(N2CCN(C(=O)c3ccco3)CC2)n2ncc(-c3ccccc3)c2n1 | 31* | 64* | ? | -20%
Clc1ccc(-c2ccc(CNCc3ccccn3)o2)cc1 | 21* | 24* | . | .
Cc1ccc(C(=O)NCC(=O)OCC(=O)NC(C)C2CC3CCC2C3)cc1 (stereo not drawn) | . | . | 18% | 9%
CCN(CC)C(=N)N1c2ccccc2CCC1C (stereo not drawn) | 5 | -19 | -26%[46.1 µM] | 2%[46.1 µM]
CCNc1nc(NC(C)(C)C)nc(N2CCCCC2)n1 | -3 | 23 | 2µM* | ?
Cc1ccc(S(=O)(=O)N2CCOCC2)cc1N/N=C(\C#N)c1nc2ccccc2[nH]1 | 9 | 5 | 1% | .
COc1cc(OC)cc(C(=O)Nc2nc3ccc(S(C)(=O)=O)cc3s2)c1 | 17 | 52* | ? | -15%[46.1 µM]
